In PubChem BioAssay AID743279 (National Center for Advancing Translational Sciences (NCATS), 2014):
Hit rate of the full screen: of about 360,000 compounds, about 17,000 (4.7%) were called active. Roughly 5% stayed inconclusive and do not appear here. The sample holds actives, similar compounds and a random draw of the others, so the mix is not that of the screen. Unmarked numbers belong to inactive results. No stated cut-off is given here; in the data, active means activity change below about -50%; inconclusive means mostly about -30% to -49%; inactive means weaker than that.

Assay: qHTS for Inhibitors of Inflammasome Signaling: IL-1-beta AlphaLISA Primary Screen
Details: THP-1 LPS/ATP IL-1B secretion, 16 h; at 57.5 µM, stronger effect = lower value
From the text: Inflammasomes are a set of intracellular multi-protein complexes that enable autocatalytic activation of inflammatory caspases and drive the innate immune response to counter harmful agents. […] A qHTS assay, based on AlphaLISA technology, was developed to screen the Molecular Libraries Small Molecule Repository (MLSMR) to look for novel inflammasome inhibitors. The assay detects IL-1B using AlphaLISA anti-IL-1B acceptor and donor beads. A decreased emission signal, indicating reduced IL-1B secretion, is the desired outcome for this assay. NIH Chemical Genomics Center [NCGC] NIH Molecular Libraries Probe Centers Network [MLPCN] MLPCN Grant: MH095513 Assay Provider: Shyam Biswal Ph.D., Johns Hopkins University Immunity. 2012 Jul 27;37(1):85-95. PMID: 22819042 [2] Curr Pharm Des. 2012;18(16):2320-8. PMID: 22390695
Three microliters containing 3000 THP-1 cells were dispensed into the wells of solid, white, tissue culture treated Greiner 1,536-well plates. Library compounds and positive control, Glyburide, were pin-transferred (23 nL) by a Kalypsys pin-tool equipped with a 1,536-pin array, resulting in final compound concentration ranges of 2.5 nM to 57.5 uM. After 1 hr of cell culture incubation (37 °C, 5% CO2), 1 microL of 1 microg/mL lipopolysaccharide (250 ng/mL, final) and 5 mM ATP (1.25 mM, final) were added to stimulate the cells. After 16 hr of cell culture incubation with the compounds, 1.5 uL of anti-IL-1B acceptor beads (6 ug/mL, final) and biotinylated antibody (0.6 nM, final) were added to the plate, followed by a 1 hr incubation at ambient temperature. To detect the secreted IL-1B, 1.5 uL of AlphaLISA SA-Donor beads (24 ug/mL, final) were added, followed by 30 min of incubation in the dark at ambient temperature. The AlphaLISA signal was read by a PerkinElmer EnVision plate reader with an ultrasensitive luminescence detector and 1536 Plate HTS AlphaScreen aperture (excitation of 680nm and emission of 615nm).
On the % scale 0 is the no-effect control and ±100 the full control effect.

Compound | activity change
O=C(Nc1ccccc1)c1nnsc1S(=O)(=O)c1ccc(Cl)cc1 | -53.3% (active)
COc1ccc(Cl)cc1C(=O)NNC(=S)NC(=O)/C=C/c1ccco1 | 26.9%
CCOc1ccc(C(=O)CCC(=O)Nc2ccncc2)cc1 | 2.33%
COc1ccc(S(=O)(=O)NC(C)C)cc1C(=O)NC1CCCCC1 | 2.99%
O=C(N[C@H]1C/C=C\C(c2cccc(F)c2)N(Cc2ccccc2)C(=O)C1)OCC1c2ccccc2-c2ccccc21 (stereo not given in full) | -10%
Cn1cccc1/C=N/NC(=O)c1ccc(OC(F)(F)C(F)F)cc1 | 81.3%
COc1ccc(Oc2cn[nH]c2-c2ccc(OC)cc2O)cc1 | -82.8% (active)
COCCNC(=S)N/N=C/c1c(C)[nH]c2ccccc12 | -69.7% (active)
CCCCNC(=O)CN1C(=O)NC(Cc2ccccc2)(Cc2ccccc2)C1=O | 4.67%
O=C(Nc1ccc(Sc2ccc(Br)cc2)cc1)c1ccco1 | -22.6%
C[C@@H]1CN([C@@H](C)CO)C(=O)c2cccc(NS(=O)(=O)c3ccc(F)cc3)c2O[C@H]1CN(C)C(=O)NC1CCCCC1 | 2.27%
CCCCCOc1ccc(CSC2=NCCN2)cc1[N+](=O)[O-] | -93.2% (active)
CC(C)Oc1ccc(CCc2n[nH]c(=S)n2Cc2ccccc2)cc1 | 16.3%
C/C(=N\Nc1ccccc1)c1cccs1 | 40.5%
Cc1ccc(Nc2nc(N)nc(CN3CCN(Cc4ccccc4)CC3)n2)cc1Cl | 0%
O=C(C(Cc1ccccc1)n1cccc1)N1CCN(C2CCCCC2)CC1 (stereo not given) | 8.33%
O[C@@H]1C[C@H](c2ccccc2)N(Cc2cccs2)C[C@H]1n1cc(C2CC2)nn1 | -20.7%
COc1ccc(C(C)(NC(C)=O)c2nc(-c3ccc(S(C)(=O)=O)cc3)cs2)cc1 (stereo not given) | -7.6%
OCC(O)C1OCOC(C(O)CO)C1O (stereo not given) | -2.84%
NC(c1ccccc1)c1csc(NC(=O)Nc2cccc(C(F)(F)F)c2)n1 (stereo not given) | -106% (active)

Compound | activity change
CCOc1ccc(CCN2C(=S)N([C@@H](CC(C)C)CN3CCC[C@@H]3CN3C(=S)NC[C@@H]3Cc3ccc(O)cc3)C[C@@H]2Cc2ccc(O)cc2)cc1 | -64.1% (active)
COc1ccc2c(c1)O/C(=C\c1ccccc1O)C2=O | 45.7%
O=C(c1ccccc1)c1ccc(C(=O)N2CCN(c3ccccc3)CC2)cc1 | -8.14%
COc1ccc(-c2ccc(CN3C(CC(C)C)C(=O)N(Cc4cn(CC5CCCCC5)nn4)CCS3(=O)=O)cc2)cn1 (stereo not given) | -12.3%
COc1ccc(-c2cnc3c(c2)C(=O)N([C@H](C)CO)C[C@@H](C)[C@H](CN(C)Cc2ccccc2)O3)cc1 | -26.2%
Cc1cc(C)c2cc(CN(Cc3nnnn3Cc3ccc(F)cc3)C3CCCC3)c(=O)[nH]c2c1 | 7.62%
O=C(CC1SC(N2CCCC2)=NC1=O)Nc1ccc(C(=O)NCCc2ccc(F)cc2)cc1 (stereo not given) | 17.8%
COc1ccc(C(NC(=O)C2CCN(CCCc3ccccc3)CC2)c2cccs2)cc1 (stereo not given) | -24%
CCCC(C(=O)OCCN(CC)CC)(c1ccccc1)c1ccccc1 | -14.1%
O=C(Nc1ccc(C(=O)O)cc1)/C(=C/c1ccc([N+](=O)[O-])cc1)NC(=O)c1ccccc1 | -62.1% (active)
O=S1(=O)CSCS(=O)(=O)C1 | -18.2%
O=C(Nc1ccncc1)c1ccc(Cl)c([N+](=O)[O-])c1 | -64.8% (active)
O=C(Nc1ccccc1F)c1ccccc1-c1ccc(C(F)(F)F)cc1 | 9.12%
C/C(=N/Nc1ccc(Cl)cc1)c1cnnc(-c2ccccc2)n1 | 58.2%
CCOc1ccc(NC(=O)c2nc(SCC)ncc2Cl)cc1 | -0.255%
O=C(Nc1ccccc1)c1ccccc1Br | 9.09%
CN(CCc1ccccc1)C(=O)c1cccc(NC(=O)Cc2cccc(NC(=O)C3CCCN(C(=O)C4CCC4)C3)c2)c1 (stereo not given) | -17.1%
Cc1ccccc1C(=O)OC1OC(=O)C(Cl)=C1Nc1ccccc1 (stereo not given) | -17.8%
Nc1scc(-c2ccncc2)c1Cl | -0.276%
COc1ccc2c(CC(=O)OCC(=O)NC(N)=O)coc2c1 | 0%

Compound | activity change
O=C(COC(=O)/C=C/c1ccc(Br)o1)Nc1cccc(S(=O)(=O)N2CCOCC2)c1 | 13.8%
N#CCSc1nc2ccc(N3CCOCC3)cc2c(=O)n1CCc1ccccc1 | -50.9% (active)
CCCCCNC(=O)C1C(=O)Nc2ccccc2C(=O)N1C(C)(C)C (stereo not given) | 6.47%
COc1ccc2c(C)c(CCC(=O)NC3CC3)c(=O)oc2c1C | -19.2%
Cc1ccc(S(=O)(=O)c2cc3c(=O)n4cccc(C)c4nc3n(CCc3ccccc3)c2=N)cc1C | 20.8%
Cc1cccn2c(=O)c(/C=C(\C#N)C(N)=O)c(N3CCCCCC3)nc12 | -18.7%
Cc1ccnc(NC(=O)c2ccoc2C)c1 | -8.69%
O=C(Nc1ccc2c(c1)OCCO2)C1c2ccccc2OCC(=O)N1Cc1ccccn1 (stereo not given) | 18.3%
Cc1onc(C(=O)NCc2ccc(F)cc2)c1[N+](=O)[O-] | 10%
Cc1ccc(OCC(O)CN2CCN(CC(O)COc3ccc(C)cc3Cl)CC2)c(Cl)c1 (stereo not given) | 4.54%
COc1ccc(-c2coc3c(C(=O)NC(C)C)cccc23)c(C)c1 | -10.6%
CCNC(=O)C1CCCN(C(=O)c2ccc(OC)cc2OC)CC1 (stereo not given) | 5.59%
COc1cc(C(=S)NC2CCCCC2)ccc1O | 5.59%
O=C(NCCO)c1cccc(-c2cccc3nccn23)c1 | 81.9%
CCCOC1CCCN(Cc2cn(C)nc2-c2ccccc2F)C1 (stereo not given) | -7.48%
COc1ccc2sc(N(CCCN(C)C)C(=O)c3ccc(S(=O)(=O)N(C)C4CCCCC4)cc3)nc2c1 | -72.4% (active)
C/C(=N\Nc1nc2ccccc2[nH]1)c1cccs1 | -66.3% (active)
CC(NC(=O)c1ccc(N2CCNCC2)c([N+](=O)[O-])c1)C12CC3CC(CC(C3)C1)C2 (stereo not given) | -72.6% (active)
COc1ccc(-c2nn(-c3ccccc3)cc2/C=N/Nc2ccccn2)cc1OC | 10.4%
CC(Oc1cccc(NC(=O)c2cccs2)c1)C(=O)c1ccccc1 (stereo not given) | -60.1% (active)
